Most compounds without a hit are left out; they make up all but 5.4% or so of the library.
Vaccinia mCherry = inhibitors of vaccinia virus infection (mCherry reporter signal) | Vaccinia virus mCherry reporter infection, fluorescence | Potency, µM (top dose mostly 36.5 µM), inactives show at the top dose activity change, negative = inhibition, hits mostly inhibitors | hit rate 0.63% among 310,000 | AID 720579; calls by dose curve; tested in A549 cells; note: nearly all actives have a fitted effect of over 35% in size
FMDV inh = blocks foot and mouth disease virus; FMDV antiviral cell-based qHTS; Potency, µM (titrated, usually from 57.9 µM), without a hit: top-dose activity change, negative = inhibition, most hits filed as inhibitors; hit rate 1.2% among 410,000; calls by dose curve; tested in HEK293T cells; note: read-out not given here; nearly all actives have a fitted effect of over 45% in size
Sm TGR block = S. mansoni TGR enzyme inhibition; Q962Y6; purified TGR, DTNB reduction, TNB absorbance 405 nm; Potency, µM (titrated, usually from 114 µM), for inactives: at the highest dose activity change, negative = inhibition, usual class: inhibitors; hit rate 3% among 360,000; active = well fitted inhibition curve with a large enough effect; inconclusive = small, poorly fitted or top-dose-only effect; inactive = no such curve, though single readings can be large or run the other way; note: nearly all actives have a fitted effect of over 60% in size
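TGR 20 nM + NADPH 100 uM (dispensed conc.), cpd preinc 15 min RT; start with NADPH (500 uM addition) then DTNB (15 mM addition). Kinetic TNB absorbance, 405 nm filter. Four-parameter Hill fit across titration.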
LASV entry inh = blocks Lassa virus binding to or entry into cells; Lassa virus pseudotype entry inhibition, cell reporter; Potency, µM (series often up to 37.9 µM), without a hit: at the highest dose activity change, negative = inhibition, most hits filed as inhibitors; hit rate 1.2% among 300,000; calls by dose curve; tested in HEK293 cells; note: nearly all actives have a fitted effect of over 50% in size
MARV entry inh = inhibitors of Marburg virus binding or cell entry | Marburg virus pseudotyped entry inhibition, cell reporter | Potency, µM (doses to about 37.8 µM), without a hit: at the highest dose activity change, negative = inhibition, usual class: inhibitors | hit rate 1.8% among 300,000 | AID 540276; calls by dose curve; tested in HEK293 cells
VACV Venus inh = vaccinia inhibition (Venus reporter); Vaccinia virus Venus reporter expression, fluorescence; Potency, µM (titrated, usually from 36.5 µM), without a hit: top-dose activity change, negative = inhibition, actives largely listed as inhibitors; AID 720580; hit rate 0.46% among 330,000; calls by dose curve; tested in A549 cells; note: nearly all actives have a fitted effect of over 30% in size
An asterisk follows results filed as active; i = inactive; u = inconclusive; x = no result shown; ! = not active in a repeat; [ ] = another dose, or the depositor's remark. % is set by controls: 0 for no effect and ±100 for the full control effect; potency is the fitted concentration of half-maximal effect.

SMILES	Vaccinia mCherry	FMDV inh	Sm TGR block	LASV entry inh	MARV entry inh	VACV Venus inh
CCCOc1ccc(N2C(=O)CC(NCCNc3ccc([N+](=O)[O-])cn3)C2=O)cc1 (centres undefined)	-12.1%	-8.0%	8.91µM*	2.7%	25.7%	-10.1%
Cc1ccc(OCC(=O)Nc2nc(-c3ccccn3)cs2)c(C)c1	-18.2%	23.1%	-24.4%	18.2%	u	-5.8%
COCCNC(=O)C1CCN(C(=O)c2cc3sccc3n2Cc2ccc(Cl)cc2)CC1	-21.3%	u	-9.4%	x	7.94µM*	-26.6%
COc1ccc(C)cc1NC(=O)C(NS(=O)(=O)c1cccc2nsnc12)c1ccccc1 (centres undefined)	i	-3.6%	8.9%	u	-12.7%[46.1 µM]	-7.3%
CCCC(c1nnnn1Cc1ccc(F)cc1)N1CCN(C)CC1 (centres undefined)	i	-11.8%	x	-9.2%[46.1 µM]	17.4%	-15.6%
O=C(CSc1nnc(-c2cnccn2)n1Cc1ccco1)c1ccc(Cl)cc1	x	-29.9%	10µM*	-10.6%	22.9%	x
O=C(NCc1ccco1)c1sc2ccccc2c1Cl	x	40.8%	u	17.2%	20.8%	-28.7%
Oc1c(C(Nc2ccccn2)c2ccccc2F)ccc2cccnc12 (centres undefined)	-5.5%[7.34 µM]	7.0%	2µM*	u	x	-2.3%[7.34 µM]
CCc1c(C)c(C#N)c2nc3ccccc3n2c1NC	-7.6%	-20.1%	14.0%	6.8%[46.1 µM]	-3.2%[46.1 µM]	-11.8%
N/C(=N\NC(=O)c1sccc1OCc1ccc(Cl)cc1Cl)c1ccccn1	u	-17.1%	23.4%	u	8.91µM*	u
O=C(Nc1ccccc1)c1ccc2c(O)c(S(=O)(=O)c3ccc(Cl)cc3)c(=O)[nH]c2c1	-4.6%	-15.3%	-0.5%	27.0%[46.1 µM]	x	-4.6%
CCOC(=O)N1CCN(C(=O)CSc2nnc(-c3ccc(C)c(C)c3)o2)CC1	10µM*	0.0%	-2.2%	x	x	u
CCOC(=O)c1ccc(NC[C@@H](O)COc2ccccc2)cc1	x	x	x	x	-1.6%[46.1 µM]	x
CCc1cccc(NC(=O)Cn2c(=O)n(Cc3ccccc3)c(=O)c3c2c2cc(OC)ccc2n3C)c1	3.9%	-3.7%	-2.7%	15.8%[46.1 µM]	x	-6.5%
CC(=O)c1ccc(NC(=O)CSC2=Nc3ccccc3N=C(c3ccc(F)cc3)C2)cc1	-11.3%	-12.4%	-7.8%	20.9%[46.1 µM]	x	-12.8%
S=C(NCCCN1CCOCC1)N1CCN(c2nc(-c3ccccc3)cs2)CC1	u	u	5.4%	u	u	u
CCOc1cc(CNCCCN2CCOCC2)ccc1OCC(=O)Nc1cccc2ccccc12	x	4.9%	-6.1%	14.6µM*	u	x
O=C(C1=C[C@@H](C2CCCCC2)C[C@@H](OCCCCO)O1)N1CCN(Cc2ccc3c(c2)OCO3)CC1	-19.2%	-16.3%	-1.1%	x	x	-23.5%
O=C(c1ccc([N+](=O)[O-])cc1)N1CCN(c2ccc(Nc3ccccc3)nn2)CC1	-5.5%	-14.6%	-12.9%	8.7%[46.1 µM]	x	-8.2%
Cc1cccnc1C(NC(=O)C1CCN(Cc2cn(C)c3ccccc23)CC1)c1ccc(Cl)cc1 (centres undefined)	14.1µM*	0.0%	x	x	x	11.2µM*
O=C(N[C@H](c1ccccc1)C1CCCC=C1c1ccccc1)C(F)(F)F (some centres undefined)	x	x	x	x	-24.1%[14.2 µM]	x
Cc1ccc2c(c1)/C(=C/c1ccc(F)cc1)C(=O)N2	x	u	2.3%	x	x	x
CCc1ccc(CNC(=O)COc2cc(=O)n(CC)c3ccccc23)cc1	u	-23.3%	0.2%	-18.6%[46.1 µM]	25.9%[46.1 µM]	-22.5%
COc1ccc(C(=O)Nc2nc(-c3nnn(-c4ccc(C(C)C)cc4)c3C)ns2)cc1	i	-9.9%	3.2%	2.6%[46.1 µM]	x	-8.1%
CCn1c(=O)cc(OCC(=O)N2CCN(c3ccc(C)cc3)C(C)C2)c2ccccc21 (centres undefined)	-25.3%	35.5µM*	-8.5%	u	u	-13.4%
SMILES	Vaccinia mCherry	FMDV inh	Sm TGR block	LASV entry inh	MARV entry inh	VACV Venus inh
CC/C(O)=C1\C(=O)CCCC1=NCCc1c(C)[nH]c2ccc(C)cc12	-22.7%	-15.6%	1.5%	x	x	-8.2%
CC(=O)C1=C(c2ccccc2)NC(=O)NC1c1ccc(O)c(O)c1 (centres undefined)	u	-12.5%	15.8µM*	6.1%	2.0%[46.1 µM]	-10.3%
CN(C)C(CNC(=O)NC1CCCCC1)c1cccnc1 (centres undefined)	-18.8%	-12.7%	39.8µM*	-15.3%	-8.9%	-12.3%
Cc1ccccc1C(=O)N1CCN(c2ccc(NC(=S)NC(=O)c3ccco3)cc2)CC1	x	25.1µM*	u	x	x	x
NC(=S)N=Nc1ccc(NN=C(N)N)cc1	4.9%	-8.0%	50.1µM*	x	x	9.4%
CC(C)c1ccc2c(c1)CCC1C(C)(CN)CCCC21C (centres undefined)	u	u	9.1%	u	10µM*	u
Nc1c(C(O)(C(F)(F)F)C(F)(F)F)ccc2ccccc12	-29.7%	-12.9%	39.8µM*	3.5%	u	-28.3%
O=C(CSc1nc(-c2ccccc2)no1)N1CCCCC1	-0.6%	-11.2%	4.7%	-6.6%[46.1 µM]	u	1.5%
NNC(=O)CNC(c1ccccc1)c1cc(Br)ccc1NC(=O)c1ccc(Br)cc1 (centres undefined)	-6.0%	-21.9%	2.4%	u	1.7%	-10.7%
COc1ccccc1CNC(=O)CCc1c(C)c2cc3c(C)coc3cc2oc1=O	-7.0%	12.6%	1.1%	-23.6%[46.1 µM]	3.5%[46.1 µM]	4.7%
CCc1ccccc1NC(=O)c1nnn(Cc2ccc(Cl)cc2)c1N	-16.6%	0.0%	11.3%	-19.1%[46.1 µM]	3.3%[46.1 µM]	-5.7%
CC(C)C(C)NC(=O)CSc1nc2scc(-c3ccco3)c2c(=O)n1-c1ccccc1 (centres undefined)	x	0.0%	25.1µM*	-12.8%	-37.5%	-0.4%
CC(C)[C@@]1(NC(=O)[C@@H]2C[C@@H]3c4cccc5[nH]cc(c45)C[C@H]3N(C)C2)O[C@@]2(O)[C@@H]3CCCN3C(=O)[C@H](Cc3ccccc3)N2C1=O	-15.2%	0.0%	-13.8%	u	5.62µM*!	-27.1%
CCOc1ccccc1NC(=O)c1c(NCc2sccc2C)sc2c1CCCCC2	-8.9%	30.9%	39.8µM*	0.1%[46.1 µM]	x	7.1%
Oc1ccc(C(c2nnnn2C2CCCC2)N2CCc3ccccc3C2)cc1 (centres undefined)	-26.2%	30.4%	3.16µM*	-23.9%	u	-8.7%
CC1=C(Br)C2=C(CC1)NC(=O)/C2=N\N1C(=O)C2CCCCC2C1=O (centres undefined)	x	x	x	x	-17.8%	x
COC(Cn1c2c(c3cc(C)ccc31)CCCC2NCc1ccccc1)OC (centres undefined)	x	-19.8%	3.98µM*	x	x	x
Cc1cc(C)c(S(=O)(=O)Nc2cc(SCC(=O)O)c(O)c3ccccc23)cc1C	-1.3%	-3.7%	8.91µM*	-11.6%	u	-1.4%
Cc1cc(NC(=O)CS(=O)(=O)c2cn(Cc3cccc(F)c3)c3ccccc23)no1	-18.7%	39.8µM*	-28.5%	u	u	-15.4%
O=C1C=CC(=O)c2c(O)c(CO)c(CO)c(O)c21	u	35.5µM*	x	2.7%	u	-20.6%
CCC(=O)N1c2ccc(S(=O)(=O)CCC(=O)NCc3ccc(OC)cc3)cc2CC1C (centres undefined)	2.7%	-3.6%	0.8%	-23.7%[46.1 µM]	5.0%[46.1 µM]	-1.8%

Source: PubChem BioAssay (National Center for Advancing Translational Sciences (NCATS))
